Experimental data as given in PubChem BioAssay (NCATS).
Inconclusive results are not listed. Where a call stands in place of a potency, no number is given. Calls of active or inactive are those of the source. The call rests on the fitted dose curve; in most records, active means well fitted inhibition curve with a large enough effect; inconclusive means small, poorly fitted or top-dose-only effect; inactive means no such curve, though single readings can be large or run the other way.

Each compound was assayed against Retinaldehyde dehydrogenase 3 (Homo sapiens) (UniProt P47895) (assay: qHTS for Inhibitors of the Aldehyde Dehydrogenase Family (ALDH1A3) Primary screen (AID 2061315)). Conditions: ALDH inhibition qHTS; series mostly up to 56 µM.

Row | SMILES | Potency | activity change, negative = inhibition
1 | C=C1C(=O)OC2CC(C)=C(C(C)CCCO[C@@H]3O[C@H](CO)[C@@H](O)[C@H](O)[C@H]3O)C(O)C12 (some centres undefined) | inactive | –
2 | CC1(C)CC[C@]2(C(=O)O[C@@H]3O[C@H](CO[C@@H]4O[C@H](CO)[C@@H](O)[C@H](O)[C@H]4O)[C@@H](O)[C@H](O[C@@H]4O[C@H](CO)[C@@H](O)[C@H](O)[C@H]4O)[C@H]3O)CC[C@]3(C)C(=CCC4[C@@]5(C)CC[C@H](O[C@@H]6OC[C@@H](O)[C@H](O)[C@H]6O)[C@@](C)(C(=O)O)C5CC[C@]43C)[C@@H]2C1 (some centres undefined) | inactive | –
3 | O=C(/C=C/c1ccc(O)cc1)N[C@@H](Cc1ccc(O)cc1)C(=O)O | inactive | –
4 | CC(C)/C=C1\NC(=O)C(C(C)C)n2c1nc1c(c2=O)C=CC=CO1 (centres undefined) | inactive | –
5 | CNC(=O)[C@H]1O[C@@H](n2cnc3c(NCc4ccc(N)c(I)c4)ncnc32)[C@H](O)[C@@H]1O | – | 4.83% [at 11.2 µM] (inactive)
6 | C[C@@H]1CCCN1CCc1cc2cc(-c3ccc(C#N)cc3)ccc2o1 | inactive | –
7 | C=C[C@@]12COC(=O)C(=C)[C@@H]1[C@@H](O)[C@H](C(=C)C(=O)OC)[C@@H](O)C2 | inactive | –
8 | CC(=O)O[C@@H]1[C@H]2[C@@H](OC(=O)c3ccccc3)[C@@H](C)C[C@]2(O)[C@H](OC(C)=O)[C@@]2(C)[C@@H]3CC(C)(C)C(=O)[C@]3(OC(C)=O)C[C@@]12C | inactive | –
9 | CC[C@@H](C)[C@@H]1OC2(C=C[C@H]1C)C[C@@H]1C[C@H](C/C=C(\C)[C@H](O[C@H]3C[C@H](OC)[C@H](O[C@H]4C[C@H](OC)[C@H](NC(C)=O)[C@H](C)O4)[C@H](C)O3)[C@H](C)/C=C/C=C3\CO[C@H]4[C@H](O)C(C)=C[C@@H](C(=O)O1)[C@@]34O)O2 (some centres undefined) | inactive | –
